According to PubChem BioAssay (NCATS):
Results filed as inconclusive are left out. Unmarked numbers belong to inactive results. Activity calls are given as the source filed them. Calls follow the shape of the dose curve; as a rule, active = well fitted cell-killing curve with a large enough effect; inconclusive = small, poorly fitted or top-dose-only effect, or effect the other way; inactive = no such curve, though single readings can be large or run the other way.

experiment: Quantitative High-Throughput drug screen in 47 multiple myeloma cell lines against the NCATS MIPE library collection: KMS28PE_JCRB cell viability assay (AID 1918983); settings: KMS28PE multiple myeloma viability, CellTiter-Glo ATP, 48 h; series mostly up to 45.8 µM; viability, % of DMSO control: at the top concentration; also: nearly all actives have a fitted effect of over 35% in size
Procedure, shortened: (§1)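 Myeloma cells (500/well) treated with MIPE 4.0 compounds for 48 h at 37 °C, 5% CO2. Viability read as ATP via CellTiter-Glo luminescence after 5 min at RT; DMSO-only wells = 100%, media-only = 0% viability.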
Potency is read from the fitted curve at half-maximal effect.

Row | Compound | viability, % of DMSO control [%] | Potency
1 | COc1ccc(Cn2ccc3ccc(C(=O)NO)cc32)cc1 | 136 | –
2 | O=C(CO)N1CCC(c2[nH]nc(-c3ccc(Cl)cc3)c2-c2ccncn2)CC1 | – | 0.332 µM (active)
3 | CC1(COc2ccc3c(c2)ncn3-c2ccc3cccc(N4CCC(N)CC4)c3n2)COC1 | – | 0.59 µM (active)

experiment: Quantitative High-Throughput drug screen in 47 multiple myeloma cell lines against the NCATS MIPE library collection: L363_DSMZ cell viability assay (AID 1918984); settings: L363 myeloma viability, CellTiter-Glo ATP luminescence, 48 h; viability (% of control): at 45.8 µM (top of the series); also: nearly all actives have a fitted effect of over 40% in size
Procedure, shortened: as §1

Row | Compound | Potency
4 | N#CC(c1ccnc(NCCc2cccnc2)n1)c1nc2ccccc2s1 (stereo unspecified) | 4.69 µM (active)
5 | CN1CCN(c2ncc(-c3cc(Cl)cc(Cl)c3Cl)c(N)n2)CC1 | 18.7 µM (active)
6 | CCN(CC)CCCCNc1nc2cc(Cl)c(Cl)cc2nc1-c1ccc(-c2cccs2)s1 | 5.9 µM (active)
7 | Cc1ccccc1-n1c(Cn2nc(-c3cccc(O)c3)c3c(N)ncnc32)nc2cccc(C)c2c1=O | 2.35 µM (active)
8 | O=C(NC[C@H](O)CO)c1ccncc1Nc1ccc(I)cc1F | 13.2 µM (active)

experiment: Quantitative High-Throughput drug screen in 47 multiple myeloma cell lines against the NCATS MIPE library collection: KMS34_JCRB cell viability assay (AID 1918985); settings: KMS34 myeloma viability, CellTiter-Glo ATP luminescence, 48 h; series mostly up to 45.8 µM; viability, percent of control: at the top concentration; also: nearly all actives have a fitted effect of over 40% in size
Procedure, shortened: as §1

Row | Compound | Potency | viability, percent of control [%]
9 | CC1C(=O)OC2C(O)C34C5CC(C(C)(C)C)C36C(OC(=O)C6O)OC4(C(=O)O5)C12O (stereo unspecified) | 23.5 µM (active) | –
10 | C[C@@H](NC(=O)c1ncnc(N)c1Cl)c1ncc(C(=O)Nc2cc(C(F)(F)F)c(Cl)cn2)s1 | 4.18 µM (active) | –
11 | C[C@@H]1C[C@H]2[C@@H]3CCC4=CC(=O)C=C[C@]4(C)[C@@]3(F)[C@@H](O)C[C@]2(C)[C@@]1(O)C(=O)CO | – | 85.3
12 | O=c1[nH]c(=O)n([C@H]2C[C@@H](O)[C@@H](CO)O2)cc1I | 2.09 µM (active) | –
13 | CON(C)C(=O)N1N=C(c2cc(F)ccc2F)S[C@]1(CCCN)c1ccccc1 | – | 9.61
14 | C[C@]12C=CC(=O)C=C1CC[C@@H]1[C@@H]2[C@@H](O)C[C@@]2(C)[C@@H]1CC[C@]2(O)C(=O)CO | 0.187 µM (active) | –
15 | CN1CCN2c3ncccc3Cc3ccccc3C2C1 (stereo unspecified) | – | 109
16 | N#CC(c1ccnc(NCCc2cccnc2)n1)c1nc2ccccc2s1 (stereo unspecified) | 14.8 µM (active) | –
17 | CN1[C@H]2CC[C@H]1CC(OC(=O)c1c[nH]c3ccccc13)C2 (stereo partly specified) | – | 89.7
18 | Cc1cnc(-c2cc(N3CCN(C(=O)CCS(C)(=O)=O)CC3)ncc2Cl)c(C)c1 | – | 98
19 | CN1CCN(c2ncc(-c3cc(Cl)cc(Cl)c3Cl)c(N)n2)CC1 | – | 99.2
20 | CCC[C@H](Nc1nc(-c2ccc(NC(=O)NCC)c(OC)c2)ncc1C)c1cccnc1 | 0.0059 µM (active) | –
21 | CCN(CC)CCCCNc1nc2cc(Cl)c(Cl)cc2nc1-c1ccc(-c2cccs2)s1 | 16.6 µM (active) | –
22 | CO[C@H]1/C=C\O[C@@]2(C)Oc3c(C)c(O)c4c(O)c(c(C=NN5CCN(C6CCCC6)CC5)c(O)c4c3C2=O)NC(=O)C(C)=CC=C[C@H](C)[C@H](O)[C@@H](C)[C@@H](O)[C@@H](C)[C@H](OC(C)=O)[C@H]1C | 2.96 µM (active) | –
23 | COc1cc(C=CC(=O)O)ccc1O | – | 112
24 | Cc1ccccc1-n1c(Cn2nc(-c3cccc(O)c3)c3c(N)ncnc32)nc2cccc(C)c2c1=O | 3.32 µM (active) | –
25 | O=C(NCCCCN1CCOCC1)c1cc2ccccc2o1 | – | 124
26 | Cc1[nH]c(C=C2C(=O)Nc3ccc(S(=O)(=O)N(C)c4cccc(Cl)c4)cc32)c(C)c1C(=O)N1CCN(C)CC1 | 20.9 µM (active) | –
27 | O=C(Nc1ccc(OC(F)(F)F)cc1)c1sccc1NCc1ccnc2ccccc12 | 10.5 µM (active) | –
28 | COc1ccnc(CS(=O)c2nc3ccc(OC(F)F)cc3[nH]2)c1OC (stereo unspecified) | – | 98.7
29 | O=C(NC[C@H](O)CO)c1ccncc1Nc1ccc(I)cc1F | 1.18 µM (active) | –
30 | O=C(CO)N1CCC(c2[nH]nc(-c3ccc(Cl)cc3)c2-c2ccncn2)CC1 | – | 69.3
31 | CC1(COc2ccc3c(c2)ncn3-c2ccc3cccc(N4CCC(N)CC4)c3n2)COC1 | 1.05 µM (active) | –
